# From the supplement of paper PMC6555819
# Assays:
# Test in all cases: PBM binding z-score (relative to random genomic background probes); higher = stronger binding; sequences stand for … in GC…GCGATTGACAGCGTAGAATGAAGG
# [1] = system: RARb homodimer (NR concentration 270 nM)
# Outline: (§1)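 Each nuclear receptor dimer, without ligand, was incubated for 1 h on custom Agilent 4×180K protein-binding microarrays. Binding was detected with antibodies against each partner (one per run), and scanned fluorescence was regression-normalized. The binding z-scores are referenced to random human genomic background probes.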
# [2] = system: RARg:RXRa (NR concentration 270 nM, RXRa partner concentration 90 nM)
# Outline: as §1
# [3] = system: RARg homodimer (NR concentration 270 nM)
# Outline: as §1
# [4] = system: RXRa DBDmut IVT, anti-RXR (DBD mutation: RXRa K156A/R161A, NR concentration 90 nM)
# Outline: as §1
# [5] = system: RXRa homodimer (NR concentration 180 nM)
# Outline: as §1
# [6] = system: THRa:RXRa (NR concentration 90 nM, RXRa partner concentration 90 nM)
# Outline: as §1
# [7] = system: THRa homodimer (NR concentration 90 nM)
# Outline: as §1
# [8] = system: VDR homodimer (NR concentration 270 nM)
# Outline: as §1
Sequence,PBM binding z-score [1],PBM binding z-score [2],PBM binding z-score [3],PBM binding z-score [4],PBM binding z-score [5],PBM binding z-score [6],PBM binding z-score [7],PBM binding z-score [8]
TCTTGTAGATCAACAGAAGGTTAAGAAAGATCGA,0.688,0.942,0.329,0.67,1.02,0.733,-0.701,-0.188
CGCACTAGGTCAAGGACAGTGAATCTCCGCACGC,3.34,3.82,4.48,1.72,2.63,3.03,2.15,0.387
TCTAGTTGGTCACGGAGATCACACACGACGGGTA,1.07,1.07,1.4,0.762,1.19,0.155,0.328,0.211
GCTACTGGGGCATCAGCAGGTTACCATAACTTAA,0.946,0.791,0.586,0.403,0.169,1.09,0.00611,-0.67
CGTCCAAGGTCAGCAGGTAAGTGAAAGCGACGTG,3.74,5.27,5.92,2.48,3.94,3.46,2,0.856
GCGACTGGGGCACCAGCAGGTTACCATAACTTAA,0.971,1.13,0.678,-0.795,0.401,1.07,-0.0837,-0.699
ATCTCTAGGTAACAAGTACAGTGAAAGAGAGGAC,0.631,0.905,0.824,-0.118,0.349,1.12,0.739,0.41
TCTCAGAGGACACGAAAGGTCAGAGCTCGACATC,4.95,5.29,6.24,1.46,4.47,3.77,0.917,0.991
CCTCGGCGGACAACAGGAGGTCAGAGCTGCCAGA,2.88,2.16,2.04,-0.404,1.71,1.75,0.00224,0.257
TAGCATAGGTCATTCAGGGGCCAGTATAGAAAGC,3.72,7.38,5.09,1.83,5.02,3.87,-0.317,0.876
TCTTGTAGATCAAAGGTTCAGAAAGCCGAAGCCT,0.917,0.795,0.335,1.32,1.29,0.166,-0.308,1.5
TCTATTAGTTGAAAGGCAACCGACGAGTCCGTTT,-0.227,0.248,0.111,1.66,0.759,0.0956,0.0862,1.08
TGTCACAGTTCAAAGGTAACGTAAGTATCCACAC,1.81,3.57,2.54,2.93,4.82,2.74,-0.0814,2.33
ATCTCTAGGTAAAGATAGTTCAGTTAATGCAAAT,1.19,0.937,0.915,0.536,0.419,1.27,0.471,0.927
CCGACTGGGGCGAGGTTACCATAACGCACAGCCA,0.887,0.854,0.545,-0.326,1.39,1.55,0.408,0.294
CCTTACGGGTCACTGACGGGTTATAGCATTTGGA,3.38,5.58,4.49,1.51,5.1,2.74,0.301,0.822
GCATATAGGTAATACAAGTTGAAAGTCCGATTGT,0.185,0.232,0.481,0.331,0.404,1.76,-0.418,0.193
TTTCGGAGGACACGAAGGTCAGAGCTTTCCAGAG,3.81,3.45,4.21,0.363,2.22,3.06,1.45,1.86
CAAACTAGGACACCGGAAGGTCAAAGTCCGCATG,4.14,4.12,3.83,0.721,3.58,3.71,2.1,2.92

Sequence,PBM binding z-score [1],PBM binding z-score [2],PBM binding z-score [3],PBM binding z-score [4],PBM binding z-score [5],PBM binding z-score [6],PBM binding z-score [7],PBM binding z-score [8]
TCTCGGAGGACACGAAGGTCACAGCTTTCCAGAG,4.54,4.52,4.93,1.47,3.74,3.86,1.77,2.9
TCTGCTAGGTCAACGATGGTCAGCAAATCTGCTA,3.35,3.94,5.26,0.984,2.45,3.17,0.756,-0.402
ACTATTAGTTGACTTAGGTCAACCGATACGACGC,3.31,2.8,2.9,1.07,2.17,3.47,2.98,1.41
TCAATTAGTTGAAGGGCAACCGACGAGTCCGTTT,1.28,0.369,0.258,1.02,0.562,0.164,-0.267,1.42
CCTAGTTCGTCAGGAGGTCACACACCGGATATGA,4.54,6.37,4.42,3.1,4.83,3.92,2.68,4.2
GCATATAGGTAGTACAAGGTGAAAGTCCGATTGT,0.817,0.404,0.395,0.422,0.53,3.23,1.02,0.0912
CCGACTGGGGCAGAAAGGTTACTATACCATCCGG,1.91,1.26,1.23,-0.158,1.3,0.534,-0.377,-0.181
ACAATGAGGTTACCAAAGATCAGGGAAACGCTTG,1.14,2.27,2.07,1.4,2.9,2.77,1.14,0.706
CCTAATTGGTCAGGAGGTCACACACCGGATATGA,4.46,4.97,4.47,1.33,4.88,3.69,2.45,2.62
CGAACTAGGTCATCCAGGACAGTGACTACATTGA,3.11,4.13,4.54,2.28,2.93,3.77,2.2,1.69
CGTCCAAGGTCAGAGAGGTCCGTGAATGCCGAGT,3.81,4.45,5.28,2.56,3.48,3.5,1.77,2.04
CCTTACGGGTAACTGACAGGTTATAGCATTTGGA,0.321,0.742,0.501,0.0265,0.525,0.456,-0.293,-0.157
TCTAGTTGGTCACGGAGGTCTCACACGACGGGTA,1.65,1.31,1.72,0.721,1.01,0.636,0.268,0.33
CCTACTGGGCCAAAAAGGTCATTGACGCCGATAA,4.4,4.59,4.36,0.774,4.9,3.02,0.658,2.4
AGACTGAGGTTATACGTAGATCAGGGAAGAAAGT,0.864,1.64,1.03,1.44,2.09,2.01,0.684,0.49
CGAACTAGGTCAAGGACAATGAATCTCCGCACGC,3.13,3.87,4.64,1.52,2.78,3.12,2.15,0.633
TCTTGTAGATCAAAGGTTAACAAAGCCGAAGCCT,1.66,1.93,1.09,0.706,3.2,1.32,-0.41,-0.185
ACTAGCAGGCCAAGTTTGGGTCATTCAAACAAAG,2.24,2.22,1.29,-0.125,0.803,2.55,0.849,0.69
AGAATGAAGTTATACGTAGATCAGGGAAGAAAGT,-0.451,0.0716,0.29,-0.796,-0.0486,-0.563,-0.66,-0.183

Sequence,PBM binding z-score [1],PBM binding z-score [2],PBM binding z-score [3],PBM binding z-score [4],PBM binding z-score [5],PBM binding z-score [6],PBM binding z-score [7],PBM binding z-score [8]
GGAACAAGGGCATTCGAGTTGATAGCATGGCGAT,1.12,1.21,1.36,2.48,0.917,3.16,-0.205,2.39
ACTAGTTGGTCAGCTGATGTCACACACAATTCGG,1.06,0.65,1.08,0.494,0.485,1.29,0.161,0.144
TCGATTAGGTTAGTCGGGGCATTCAGCCAACATA,0.609,0.149,0.141,1.32,0.147,1.4,0.446,0.465
CCTACTGGGCCATTCAGAGGTCGTTGATCATATG,1.58,1.55,0.872,0.268,1.05,1.28,0.339,2.12
CAAACTACGTCACGAAAGGTCAAAGTCGAATGAC,4.48,5.61,5.12,1.05,6.68,3.93,1.11,2.66
ATCTCTAGGTAAAAGTTCCGTGAATCCCGAGGAT,-0.157,0.0505,0.279,0.162,0.162,0.383,0.302,0.13
ACTATTAGTTGAGACGAGTGCAACCGATAGGTTG,-0.322,0.00696,0.277,0.58,0.199,0.501,-0.775,1.49
CCTACTGGGCCATCAGGTAATTGATATCAACGTT,0.184,-0.0181,0.255,-0.203,-0.166,0.522,0.334,-0.212
CCTTACGCGTCACTGACAGGTTATAGCATTTGGA,0.655,0.439,0.151,1,0.414,0.506,0.512,0.287
CGAACTAGGTCATCCAGGAAAGTGAATACATTGA,2.85,4.03,4.93,2.23,3.11,2.77,0.863,1.12
TAGCCTAGGTCATGCGGGCCAGTATGGTGTCGGC,2.86,4.2,4.58,0.269,3.23,2.96,1.07,0.682
GCTCGGAGGACAAGGGCAGAGCTTTGTCCGTAGA,0.567,-0.153,0.628,-0.927,-0.428,0.387,-0.399,-0.558
TCTAGTTGGTCACCGAGGTCACACACGACGGGTA,4.5,4.8,4.64,1.4,5.06,4.2,4.2,3.89
TCTTGTAGATCAACAGGAGGTTATGAAAGATCGA,0.222,0.765,0.211,0.368,0.889,0.76,-0.681,-0.167
CCGACTGGGGCAAGGTTACCATGACGCACAGCCA,1.41,1.07,1.09,-0.669,1.13,1.21,0.0571,-0.0501
TAAACAGGGTCAAAGGCCAGAGTACGAATGTCGA,3.41,5.73,4.81,3.1,7.01,3.51,0.558,3.45
GCTGCGAGGTCAGGTTGGTCAGCTAACGGGTACG,3.93,4.9,5.27,3.04,4.52,3.7,2.31,2.88
AGTGAAAGTTCACTAGGTAACGTAAGATTCAGCT,3.4,4.46,5.32,3.84,3.77,1.96,-0.00547,3.15
CGTCCCAGGTCAAGGTCAGTGAAAGAGACTCGAA,4.62,5.74,6.29,2.55,5.19,4.18,3.61,2.6
